These results are taken from PubChem BioAssay AID2546 (National Center for Advancing Translational Sciences (NCATS), 2010).

About 11,000 (3.5%) of roughly 310,000 compounds were called active. Inconclusive results (about 8%) are left out. What follows is part of a selection rich in actives, with near analogues and random picks from the rest. Values without a mark were called inactive. Calls come from the whole dose curve; as a rule, active = well fitted inhibition curve with a large enough effect; inconclusive = small, poorly fitted or top-dose-only effect, or effect the other way; inactive = flat fitted curve, though single readings scatter.
% is set by controls: 0 for no effect and ±100 for the full control effect; potency is the fitted concentration of half-maximal effect.

The experiment in a line: VP16 counterscreen qHTS for inhibitors of ROR gamma transcriptional activity.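 Note: Gal4-VP16 expression switched on by copper sulfate through the metallothionein promoter; nearly all actives have a fitted effect of over 50% in size.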 To be noted: Drosophila S2 Gal4-VP16 UAS-luciferase, luminescence, 20 h; series mostly up to 53.6 µM; activity, negative = inhibition: at the top concentration. An excerpt: NIH Molecular Libraries Probe Production Network [MLPCN]
NIH Chemical Genomics Center [NCGC]
Assay Provider: Dan Littman, New York University
The retinoic acid-related orphan receptor (ROR) gamma is a transcription factor that has a central role in the differentiation of Th17 cells, a subset of T helper cells that secrete the inflammatory cytokines IL-17, IL-17F, and IL-22. Th17 cells have been implicated in graft versus host disease, autoimmune disease and asthma. ROR gamma is induced in naive T helper cells in the presence of TGF-beta combined with IL-6, IL-21, or IL-23, and thereafter directs the expression of the Th17 lineage cytokines. To identify nonspecific inhibitors, a Drosophila Schneider cell line was stably transfected with two vectors: a gene expressing a fusion of the Gal4 DNA binding domain and VP16 transactivation domain under the control of the metallothionine promoter and a Photinus luciferase reporter regulated by the Gal4 binding site enhancer, UAS. […] Small molecule inhibitors that inhibit components common to the RORgt and VP16 assays, such as the Gal4 DNA binding domain or the UAS luciferase reporter, will be active in both assays and thus scored as nonspecific.
For screening, 600 cells in 4 uL/well were dispensed into white solid 1536-well plates (Grenier) using a solenoid-based dispenser. Following transfer of 23 nL compound or DMSO vehicle by a pin tool, the plates were incubated 1 hr at ambient temperature, and 1 uL/well copper sulfate (700 uM final concentration) was added. The plates were centrifuged 15 s at 1000 RPM and incubated 20 hr at ambient temperature. After addition of 1.5 uL Photinus luciferase detection reagent, the plates were incubated 10 min at ambient temperature and then read by a ViewLux (Perkin Elmer) to detect luminescence.
On the technique in general: Counterscreens check selectivity or assay interference.
Take `CCCCN1C(=O)/C(=C2/Sc3ccc(Cl)cc3N2CC)SC1=S`: the “activity, negative = inhibition” value is -3.93%.

With `COCCNc1nc(-n2nc(C)cc2C)nc2sc3c(c12)CCCC3`, the Potency was 3.16 µM (active).

For the molecule `O=C(Cc1cccs1)Nc1cccc(-c2nc3ccccc3[nH]2)c1`, the “activity, negative = inhibition” value is 15.7%.

For `CCOc1ccc2c(c1)C(c1ccc(C)cc1)=NNC(c1ccc(C)cc1)=N2`, the Potency was 15.8 µM (active).

On to `CSCc1nnc(NC(=O)c2ccc(S(=O)(=O)N3CCCCC3C)cc2)o1` (stereo not drawn), for which the Potency is 1.41 µM (active).

Turning to `CN(C)S(=O)(=O)c1ccc(NC(=O)COC(=O)Cn2[nH]c(=O)c3ccccc3c2=O)cc1`, the “activity, negative = inhibition” value was -2.41%.

For `Cc1cccc(C(=O)O)c1`, the “activity, negative = inhibition” value is -10%.

Consider `O=C(N/N=C/c1ccc2c(c1)OCO2)c1ccc(Cn2cc([N+](=O)[O-])cn2)o1`, for which the “activity, negative = inhibition” value is -6.56%.

`O=c1oc(-c2ccco2)nc2sc3c(c12)CCCCC3`: the “activity, negative = inhibition” value is -24%.

Consider `COc1ccccc1CNC(=O)C1CCN(S(=O)(=O)c2ccc3c(c2)CC(C)N3C(=O)C2CC2)CC1` (stereo not drawn), for which the “activity, negative = inhibition” value was 1.44%.

In the case of `COc1ccc(NC(=O)COc2ccc(C(=O)c3ccc(F)cc3)cc2)cc1S(N)(=O)=O`, the “activity, negative = inhibition” value is -23.6%.

Turning to `CCOC(=O)Cc1csc(NC(=O)CSc2nc(C)cc(=O)[nH]2)n1`, the “activity, negative = inhibition” value is 6.99%.

As to `CCOC(=O)C1(Cc2cccc(OC)c2)CCCN(C(=O)CCSC)C1` (stereo not drawn), the “activity, negative = inhibition” value is -1%.

Regarding `CCc1ccc(-n2c(=S)sc3c(=O)n(-c4ccccc4OC)c(=S)[nH]c32)cc1`, the “activity, negative = inhibition” value is -8.14%.

As for `Cc1ccc(Oc2cc(NC(=O)CCCn3nc(C)c([N+](=O)[O-])c3C)cc([N+](=O)[O-])c2)cc1`, the Potency is 1 µM (active).

For the molecule `CCC(=O)N1c2ccc(S(=O)(=O)NCc3ccco3)cc2CC1C` (stereo not drawn), the “activity, negative = inhibition” value was -10.7%.

In the case of `CCCCNC(=O)CCn1c(=S)[nH]c2cc3c(cc2c1=O)OCO3`, the “activity, negative = inhibition” value was -11.1%.

For `COc1ccccc1-n1c(SCC(=O)Nc2cccc(C(=O)O)c2)nnc1-c1ccccc1O`, the “activity, negative = inhibition” value is -1.31%.

For `CCOc1ccc(N(C)Cc2cc(=O)oc3ccc(OC)cc23)cc1`, the “activity, negative = inhibition” value was -9.57%.

On to `Cc1cnc(NC(=O)CSc2c(Cl)cccc2Cl)s1`, for which the “activity, negative = inhibition” value is -6.38%.

For the molecule `Cn1cccc1/C=N/NC(=O)CNc1cccc2ccccc12`, the “activity, negative = inhibition” value is -5.21%.

Take `CCc1ccc(-c2nnn(Cc3nc4ccccc4s3)n2)cc1`: the Potency is 10 µM (active).

As for `COC(=O)c1ccc(NC(=O)Nc2ccc(C)cc2)cc1`, the “activity, negative = inhibition” value is 17.7%.

Take `CCCc1ccc(OCCNC(=O)c2ccco2)cc1`: the “activity, negative = inhibition” value is -28.8%.

Turning to `Cc1ccc(NC(=O)C2CCCN2S(=O)(=O)c2cccc3cccnc23)c(C)c1` (stereo not drawn), the “activity, negative = inhibition” value was 16.3%.

Regarding `COc1ccc(NC(=O)/C(Cl)=C(/Cl)S(=O)Cc2ccc(C)cc2)cn1` (stereo not drawn), the “activity, negative = inhibition” value is -8.88%.

On to `CC(C)N(Cc1ccccc1)C(=S)Nc1ccc(OC(F)F)cc1`, for which the “activity, negative = inhibition” value is -5.97%.

Consider `C=CCn1c(=S)sc2c(=O)[nH]c(C)nc21`, for which the “activity, negative = inhibition” value was 4.03%.

Consider `Cc1cc(S(=O)(=O)NCc2ccccn2)c(Cl)cc1Cl`, for which the Potency was 5.62 µM (active).

With `O=C(NC(=S)Nc1ccc(Cl)cc1Cl)C1CC1`, the Potency was 5.62 µM (active).

Regarding `COc1cccc(CN2CCN(Cc3ccc4cccc(F)c4n3)CC2CCO)c1` (stereo not drawn), the “activity, negative = inhibition” value is -27.6%.

Turning to `Cc1ccc(C)c(N2CCN(C(=O)CCCn3c(=O)c4cccn4c4cccnc43)CC2)c1`, the “activity, negative = inhibition” value is -5.07%.

For the molecule `CSc1ncc(C(=O)NCCCc2ccccc2)c(C)n1`, the “activity, negative = inhibition” value was 21.5%.

Turning to `O=C(N/N=C/c1sc(N2CCCCC2)nc1-c1cccs1)c1cccnc1`, the Potency is 10 µM (active).

With `O=C(COC(=O)c1ccc(F)cc1)Nc1nc2ccc([N+](=O)[O-])cc2s1`, the “activity, negative = inhibition” value was -1.03%.

With `Cc1ccccc1CNC(=O)CCC(=O)N1Cc2ccccc2Oc2ncccc21`, the “activity, negative = inhibition” value was -6.17%.

For `O=[N+]([O-])c1cc([N+](=O)[O-])c(Oc2cc(F)cc(F)c2F)cc1NN1CCCCC1`, the “activity, negative = inhibition” value was 4.75%.

As to `COCc1nc2ccccc2n1Cc1ccccc1Br`, the Potency was 5.62 µM (active).

In the case of `CCCc1cc(=O)oc2c(C)c(OCC(=O)Nc3ccccn3)ccc12`, the “activity, negative = inhibition” value is 2.02%.

Turning to `CCc1ccc2c(c1)C(c1ccc([N+](=O)[O-])cc1)=NNC(c1ccccc1)=N2`, the “activity, negative = inhibition” value is 20.7%.

For `O=C(c1cccc(Cl)c1)N1CCN(Cc2ccccc2)CC1`, the “activity, negative = inhibition” value was -10.5%.

With `COc1cccc(OC)c1C(=O)Nc1c(C(=O)N2CCN(c3ccccn3)CC2)oc2ccccc12`, the “activity, negative = inhibition” value is -3.08%.

Turning to `O=C(Nc1cccc(Cl)c1Cl)c1ccccc1NC(=O)C1CC=CCC1C(=O)O` (stereo not drawn), the “activity, negative = inhibition” value was -0.224%.

For `O=[N+]([O-])/C=C/c1ccc2c(ccn2Cc2ccccc2)c1`, the Potency is 11.2 µM (active).

For the molecule `O=C(O)c1ccc(/C=N/NC(=S)NCc2ccccc2)cc1`, the “activity, negative = inhibition” value is -14.7%.

With `CCOc1ccc(S(=O)(=O)N2CCC(C(=O)NCc3ccccn3)CC2)cc1Cl`, the “activity, negative = inhibition” value was 2.16%.

Take `C=CCNC(=S)NNC(=O)c1cc(Cl)ccc1OC`: the “activity, negative = inhibition” value is -14%.

Turning to `CCOc1ccc(NC(=O)C(C)N2C(=O)c3ccccc3C2=O)cc1` (stereo not drawn), the “activity, negative = inhibition” value was -3.04%.

On to `Cc1ccc(-n2nc3c(=O)n(C(C)C(=O)NCc4ccc5c(c4)OCO5)nc(C)c3c2C)cc1` (stereo not drawn), for which the “activity, negative = inhibition” value is -6.13%.

For `Cc1ccc(SCCSc2ncccn2)cc1`, the “activity, negative = inhibition” value is -12%.

Regarding `O=c1oc2ccccc2cc1-c1csc(Nc2ccc(O)cc2)n1`, the “activity, negative = inhibition” value was 1.22%.

Regarding `COc1cc(S(=O)(=O)Nc2ncn[nH]2)ccc1Cl`, the “activity, negative = inhibition” value was -0.0885%.

For `O=C(CCCCCNC(=O)c1ccccc1)N/N=C/c1ccccc1`, the “activity, negative = inhibition” value is -1.19%.
